# Screening results as filed in PubChem BioAssay.
# hNpr1 antagonist: blocks ANP-stimulated signaling of human Npr1 receptor. P16066. HEK293 hNpr1 GloSensor cGMP, ANP-stimulated luminescence. Potency, µM (titrated, usually from 46.3 µM), most hits filed as inhibitors. hit rate 1.6% among 76,000; calls by dose curve; also: nearly all actives have a fitted effect of over 60% in size
# Target sequence (P16066 whole entry, looked up): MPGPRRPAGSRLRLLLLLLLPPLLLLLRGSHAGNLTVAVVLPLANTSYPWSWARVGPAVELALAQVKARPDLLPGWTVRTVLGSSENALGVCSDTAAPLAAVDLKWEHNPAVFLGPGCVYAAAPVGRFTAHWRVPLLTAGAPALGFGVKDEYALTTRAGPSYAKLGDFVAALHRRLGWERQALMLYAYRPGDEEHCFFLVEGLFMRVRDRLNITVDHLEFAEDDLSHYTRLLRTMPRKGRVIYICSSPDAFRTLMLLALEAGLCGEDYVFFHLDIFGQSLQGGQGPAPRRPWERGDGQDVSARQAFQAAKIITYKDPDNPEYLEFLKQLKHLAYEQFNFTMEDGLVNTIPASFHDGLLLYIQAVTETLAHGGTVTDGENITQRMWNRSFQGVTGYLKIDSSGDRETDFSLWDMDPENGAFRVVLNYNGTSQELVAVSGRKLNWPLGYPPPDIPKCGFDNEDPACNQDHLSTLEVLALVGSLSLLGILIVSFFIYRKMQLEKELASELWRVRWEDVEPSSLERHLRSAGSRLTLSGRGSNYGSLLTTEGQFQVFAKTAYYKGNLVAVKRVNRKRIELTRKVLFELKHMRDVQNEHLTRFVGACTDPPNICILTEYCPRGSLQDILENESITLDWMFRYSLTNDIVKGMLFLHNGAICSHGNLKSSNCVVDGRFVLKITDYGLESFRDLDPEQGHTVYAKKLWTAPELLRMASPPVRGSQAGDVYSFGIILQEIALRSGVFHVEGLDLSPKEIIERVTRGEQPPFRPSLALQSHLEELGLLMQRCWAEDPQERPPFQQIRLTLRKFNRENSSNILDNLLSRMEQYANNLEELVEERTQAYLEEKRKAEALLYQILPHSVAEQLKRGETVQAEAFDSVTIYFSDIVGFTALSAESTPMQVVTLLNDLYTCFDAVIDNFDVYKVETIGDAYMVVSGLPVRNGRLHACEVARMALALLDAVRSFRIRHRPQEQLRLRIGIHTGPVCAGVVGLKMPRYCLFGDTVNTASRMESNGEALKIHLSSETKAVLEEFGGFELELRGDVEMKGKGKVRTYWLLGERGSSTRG
#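 Compound pre-incubated 30 min at room temperature on GloSensor-loaded HEK293 cells stably carrying hNpr1 and the pGS-40F cGMP biosensor. Stimulation uses hNppA at 0.1 nM final; luminescence is taken at baseline and 20 min post-agonist.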
# GPT2 inhibitor: GPT2 alanine aminotransferase inhibition; Q8TD30; Recombinant GPT2, coupled pyruvate oxidase/HRP Amplex Red fluorescence; Potency, µM (series often up to 57.7 µM), usual class: inhibitors; hit rate 0.25% among 100,000; AID 1671188; also: nearly all actives have a fitted effect of over 60% in size
#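 Inhibition is scored from Amplex Red fluorescence generated when pyruvate oxidase and HRP act on pyruvate released by GPT2. Reactions contain 10ng/uL enzyme, 250uM a-KG and 2mM L-alanine and run 30 min at room temperature.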
# HEK cytotox: HEK 293 cell cytotoxicity; Potency, µM (series often up to 115 µM), hits mostly inhibitors; AID 1345083; hit rate 6.6% among 94,000; HEK 293 viability, ATP luminescence (CellTiter-Glo), 48-72 h; also: nearly all actives have a fitted effect of over 60% in size
#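 Viability of HEK 293 cells, plated at 250 cells/well, was judged by cellular ATP after compound treatment for 48 or 72 hr. Luminescence was imaged 10 min after CellTiter-Glo addition at room temperature.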
# 3T3 cytotox: NIH 3T3 cell cytotoxicity; hit rate 4.3% among 94,000; NIH 3T3 viability, CellTiter-Glo ATP luminescence, 48-72 h; Potency, µM (series often up to 96.7 µM), usual class: inhibitors; also: nearly all actives have a fitted effect of over 55% in size
#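 Cytotoxicity is measured as loss of cellular ATP: NIH 3T3 cells (400/well) are exposed to compound for 48 or 72 hr at 37 °C, then CellTiter-Glo luminescence is imaged after 10 min at room temperature.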
# Luciferase inh: Photinus pyralis luciferase inhibition; P08659; purified P. pyralis luciferase, luminescence, biochemical; Potency, µM (top dose mostly 115 µM), most hits filed as inhibitors; hit rate 2.5% among 76,000; AID 1347043; also: nearly all actives have a fitted effect of over 65% in size
#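 Luminescence read by CCD imaging after purified firefly luciferase (10nM final) was added to substrate buffer holding 10uM D-luciferin and 10uM ATP, pH 7.5, pre-dosed with compound.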
# Numbers stand for hits; n = inactive; u = inconclusive; x = no result shown. This is a sample that favours compounds with a hit; in the whole collection about 10% have one here. Unless noted, calls follow the shape of the dose curve; as a rule, active = well fitted curve in the direction sought with a large enough effect; inconclusive = small, poorly fitted or top-dose-only effect, or another doubt; inactive = no such curve, though single readings can be large; an effect the other way counts as inactive or inconclusive.
SMILES,hNpr1 antagonist,GPT2 inhibitor,HEK cytotox,3T3 cytotox,Luciferase inh
c1ccc(-c2ccc3ncc(Nc4ccc5c(c4)OCCO5)n3n2)cc1,n,u,89µM,u,u
COc1cc(NC(=S)N[C@H]2CO[C@H]3[C@@H]2OC[C@H]3OC(=O)Nc2ccccc2)cc(OC)c1,n,n,n,n,n
CNC(=O)[C@@H]1C[C@H](n2cc(CNC(=O)Nc3cccc(Cl)c3)nn2)CN1,n,n,n,n,n
CCN1c2cc(C(=O)NCc3cccc(C)c3)ccc2C(=O)N2CCCCCC21 (stereo not given),n,n,u,u,n
O=C(Cc1c[nH]c2ncc(-c3ccc4c(c3)OCO4)cc12)N1CCOCC1,u,n,u,25µM,u
C[S+](=O)([O-])c1cccc(-c2nnc3ccc(C(=O)NCC(F)F)cn23)c1,x,u,n,n,x
COCCn1c(=O)c(C(=O)N2CCC(Cc3ccccc3)CC2)nc2cccnc21,x,n,n,n,x
COc1ccc(N2Cc3c(ncnc3N3CCC(O)CC3)N(C)CC2=O)cc1,n,n,n,n,n
OC1CCN(c2cc(N3CCOC(c4ccc(F)cc4)C3)ncn2)CC1 (stereo not given),u,n,u,u,u
Cn1ccc2c(C(=O)NCC3CCC(=O)N3)nc(-c3ccccc3)cc21 (stereo not given),n,n,n,50µM,n
COc1ccc(Nc2ncc(-c3cccnc3)c3c2OCC3)cc1,n,n,u,u,13µM
COc1ccccc1-c1ccc(CN2CCCCC2C(=O)N2CCOCC2)cc1 (stereo not given),x,n,u,n,x
COC(=O)c1ccc(CNC(C)c2cnc(-c3ccncc3)nc2C)cc1 (stereo not given),n,n,n,n,n
COc1ccc2nc3n(c2c1)[C@@H](CNC(C)C)COC3,n,n,n,100µM,n
CN(C)c1ccc(CN2CCNc3cc(Nc4ccccc4)ncc3C2)cc1,n,n,u,56.2µM,n
Cn1cc(-c2cnc3[nH]cc(CC(=O)NC4CCC4)c3c2)cn1,n,n,u,32µM,n
Cn1ccc2c(C(=O)NCCc3ccccn3)nc(-c3cccc(N4CCOCC4)c3)cc21,n,n,u,u,n
O=C(c1ccccc1)N1CCc2nc(-c3ccc(Cl)cc3)nc(-c3ccccc3)c2C1,n,n,22µM,u,n
CN1CCCC2(C1)CN(Cc1cccnc1)c1ccc(C(=O)NCC3CCCCC3)cc12 (stereo not given),n,n,89µM,35µM,n
COc1ccccc1NC(=O)c1cc2c(N3CCSCC3)nc(C)cn2n1,n,n,50µM,n,n
O=C(c1ccc(Cl)cc1)N1CC2(CCN(Cc3ccccn3)CC2)Cc2ccccc21,x,n,u,u,x
COc1ccccc1Nc1ccnc(N2CCC(N[S+](=O)([O-])c3ccccc3)CC2)n1,x,n,32µM,32µM,x
Cc1noc(C)c1-c1cc2c(cc(C)n2C)c(Nc2ccncn2)n1,n,u,u,20µM,n
O=C1NCc2ccccc2CC12CCN(Cc1ccc(Oc3ccccc3)cc1)C2 (stereo not given),x,n,u,32µM,x
Cc1cc(Cn2cc3c4c(cccc42)[C@H](CC(C)C)N[C@H](C(=O)NCc2nccs2)C3)no1,n,n,22µM,u,n
SMILES,hNpr1 antagonist,GPT2 inhibitor,HEK cytotox,3T3 cytotox,Luciferase inh
Cc1ccc(S(=O)(=O)N2CCC(n3cnnc3C)CC2)cc1F,n,n,n,n,n
CNC(=O)c1cc(C)nc2onc(C3CCCN3C(=O)c3ccccc3F)c12 (stereo not given),x,x,n,n,x
Cc1ccc(-n2c(C3CCN(C(=O)Cc4cccc(F)c4)CC3)n[nH]c2=O)cc1,n,n,n,10µM,n
COCCNC(=O)C1CCCN(c2nccc(Nc3ccccc3OC)n2)C1 (stereo not given),x,n,u,u,x
CC(=O)Nc1cccc(-c2csc(CN3CCCC(C)(NC(C)=O)C3)c2)c1 (stereo not given),n,n,u,n,n
CCN1CCC(N2CCC(N3C(=O)C4(CCCCC4)C3c3ccncc3)CC2)CC1 (stereo not given),x,n,n,n,x
O=C(NCc1ccc(F)cc1)c1ccnc(-c2nnc3ccc(Nc4ccccc4)nn23)c1,n,n,u,25µM,n
Cc1ccc(Nc2cc(-c3cccc(N4C(=O)c5ccccc5C4=O)c3)ncn2)cc1NS(C)(=O)=O,x,n,x,x,x
COc1ccc(-c2cc(N3CCCN(C(=O)Cc4cccc(F)c4)CC3)n[nH]2)cc1,n,u,40µM,u,n
CC(C)c1nc2c(c(-c3ccc(Cl)cc3)n1)CCN(Cc1ccccc1)CC2,x,n,u,n,x
Cc1cc(C)n(C2CCN(c3nccc(-c4ccccn4)n3)C2)n1 (stereo not given),n,n,n,n,44.7µM
COc1cccc(CNC(=O)c2nc3sccn3c2-c2ccc(F)cc2)c1,x,n,u,u,x
CCCN1CCC2(Cc3ccccc3CN(C(=O)c3ccccc3)C2)C1 (stereo not given),x,n,u,n,x
